Molecules are shown by their SMILES. Compounds without any hit were thinned out: in the full panel of roughly 83,000, 20% have a hit.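 Growth was measured after 48 h exposure to one concentration of compound in 96-well plates. Values under 10 count as active.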 Active and inactive are the calls of the source.

The assay deals with RPMI-8226 leukemia. The assay is described as follows: NCI-60 one-dose screen, 48 h (100 = growth as untreated, 0 = no growth, -100 = all killed). Conditions: 10 µM unless noted. On the procedure:
Growth inhibition of the RPMI-8226 human tumor cell line is measured as a screen for anti-cancer activity. Cells are grown in 96 well plates and exposed to the test compound for 48 hours. Compounds are tested at a single concentration, which is 10^-5 M for most compounds. The reported endpoint is percent growth (GI% or GIPRCNT), where numbers from 0 - 100% represent growth inhibition, and numbers from -100% - 0 represent cell death. For example, a value of 40 represents 60% growth inhibition. A value of 0 means no net growth occurred over the course of the experiment. A value of -40 indicates 40% of cells at the beginning of the experiment died by the end of the experiment. A value of -100 means all cells are dead at the end of the experiment.
NCI-60 Human Tumor Cell Lines Screen was performed using the standard one-dose NCI protocol, which is described in more detail at https://dtp.cancer.gov/discovery_development/nci-60/default.htm.
Compounds with GIPRCNT values below 10 were considered active. Activity score was based on GIPRCNT using the following formula: […]
Score is 0 for GIPRCNT values of 100 or above, 50 for GIPRCNT values of 0, and 100 for GIPRCNT values of -100.
As for `CCOC(=O)c1cnn(CC(C)O)c1NC(=O)NCc1ccccc1C(F)(F)F` (stereo not given), the growth was 116% (inactive).

On to `Cc1nc(N/N=C/c2cn(-c3ccccc3)nc2-c2cc3ccccc3oc2=O)sc1N=Nc1ccccc1`, for which the growth was 89.3% (inactive).

In the case of `N#Cc1c(-c2ccc(Br)cc2)nc2c(N=Nc3ccc(S(N)(=O)=O)cc3)c(N)nn2c1N`, the growth was -13.6% (active).

As for `COc1ccc(C(=O)Nc2ncc(Cc3ccc(Cl)cc3)s2)cc1`, the growth is 18.2% (inactive).

As to `C=C1C(=O)O[C@H]2[C@H]1CC/C(COC(=O)NCc1ccc(Cn3c(=O)sn(-c4ccccc4)c3=O)cc1)=C\CC[C@@]1(C)O[C@@H]21`, the growth was 1.88% (active).

Regarding `CCN(CC)C(=O)CC1=C(C)/C(=C/c2[nH]c(-c3ccc[nH]3)cc2OC)N=C1C`, the growth is 13.7% (inactive).

For the compound `Oc1c(I)cc(I)cc1CN(Cc1ccccn1)Cc1ccccn1`, the growth is 16.1% (inactive).

With `CSc1ccc(N2C(=N)C(=S)N(c3ccc(C)cc3)C2=O)cc1`, the growth is 89% (inactive).

Regarding `CCN(CC)c1ccc(-c2cc(-c3cc(OC)c(OC)c(OC)c3)nc(N3CCC(O)CC3)c2C#N)cc1`, the growth was -11.8% (active).

In the case of `O=S(=O)(NCCNc1nccc(-c2c(-c3ccc(F)c(O)c3)nc3sccn23)n1)c1ccc(Cl)cc1`, the growth was -11.1% (active).

For the compound `O=C(/C=C/c1cn(-c2ccccc2)nc1-c1ccccc1)CCC(=O)NO`, the growth was 99.3% (inactive).

In the case of `CCCC(O)Cn1ncc(C(=O)OCC)c1NC(=O)NCc1cccc(C(F)(F)F)c1` (stereo not given), the growth was 47.9% (inactive).

`O=C(Cc1ccc(/C=C/C(=O)c2ncc[nH]2)cc1)Nc1cc(F)c(F)c(F)c1`: the growth is 0.541% (active).

For the compound `Cc1nn(C)c2ncnc(N/N=C/c3cccc(O)c3O)c12`, the growth is -8.14% (active).

As for `C[C@@H]1CN(c2cnc(C(=O)Nc3cc(F)cc4cccnc34)cn2)C[C@H](C)N1`, the growth was 26% (inactive).

As to `O=C(NCc1ccc(Cn2c(=O)sn(-c3ccccc3)c2=O)cc1)OCc1ccc2cccc(O)c2n1`, the growth is -22.5% (active).

In the case of `CN1C(=O)/C(=C/c2ccc(C(=O)Nc3ncc(Cc4cc(Cl)ccc4Cl)s3)cc2)SC1=S`, the growth was 57% (inactive).

Turning to `COc1ccc(-c2cc(C(=O)N3N=C(c4ccc(N)cc4)CC3c3ccc(Cl)cc3)c3cc(OC)ccc3n2)cc1` (stereo not given), the growth was 20.9% (inactive).

Turning to `O=C(NN1C(=O)CSC1c1cccc([N+](=O)[O-])c1)c1ccc(NC(=O)c2ccccn2)cc1` (stereo not given), the growth is 103% (inactive).

As for `N#C/C(=C\c1ccc(-c2cccc(Cl)c2)o1)C(=O)Nc1ncc(Cc2ccc(Cl)cc2)s1`, the growth was 81.1% (inactive).

Regarding `N#Cc1c(-c2ccc(Cl)cc2)nc(NN=Cc2ccc[nH]2)nc1N1CCOCC1`, the growth was 6.36% (active).

Turning to `Nc1c(Br)cc2c(c1Br)Cc1cc([N+](=O)[O-])ccc1-2`, the growth was 91.3% (inactive).

Consider `CSc1nc2ccc(C)cc2cc1/C=C1/C=C(c2ccccc2)NC1=O`, for which the growth was 57.3% (inactive).

Regarding `COc1cc2c(cc1OCCCN1CCN(C(=S)SCCC(C#N)(c3ccccc3)c3ccccc3)CC1)N=C[C@@H]1CCCN1C2=O`, the growth is -19.3% (active).

For the compound `COC(=O)[C@@]12CC=C(C)[C@]3(C[C@H](c4ccoc4)OC3=O)[C@H]1C=C[C@@H](O)[C@@]2(O)C(=O)OC`, the growth is 120% (inactive).

Regarding `Cc1nc2sc(C(=O)Nc3cccc4ccccc34)c(N)c2cc1C(=O)c1ccccc1`, the growth is 15.6% (inactive).

As for `O=C(CSc1nnnn1-c1ccccc1)Nc1ccc(Oc2ccccc2)cc1`, the growth is 117% (inactive).

Regarding `O=C(/C=C/c1ccccc1Cl)c1cccc(OCCCCOc2cccc(C(=O)/C=C/c3ccccc3Cl)c2)c1`, the growth was -6.16% (active).

For the compound `Oc1c(CN2CCC(N3CCOCC3)CC2)cc(Cc2cc(CN3CCC(N4CCOCC4)CC3)c(O)c3ncccc23)c2cccnc12`, the growth is 34.8% (inactive).

As to `CCCCNC(=O)c1ccc2c(c1)nc(-c1ccccc1)n2C1CCCCC1`, the growth was 88.3% (inactive).

Consider `CN1CCN(Cc2ccc(NC(=O)c3cncc(C#Cc4cnc(N)cc4C#N)c3)cc2C(F)(F)F)CC1`, for which the growth was 12.7% (inactive).

As for `CCOC(=O)c1c(C)nc2ccccc2c1/C=C/c1ccc(F)cc1`, the growth is 48.7% (inactive).

Take `CS(=O)(=O)c1ccc(-c2nc3ccccc3n2CC(=O)N/N=C/c2ccccc2)cc1`: the growth is 108% (inactive).

Turning to `CCN1C(=O)N(c2ccccc2)C2NC(=S)N(/N=C/C=C/c3ccccc3OC)C21` (stereo not given), the growth is 14.7% (inactive).

Consider `O=C(Nc1ccccc1O)c1ccc(CNc2ccnc(C(F)(F)F)c2)cc1`, for which the growth is 1.91% (active).

Take `CCC(C)(C)c1ccc(Nc2ccc(Nc3ccc(C(C)(C)CC)cc3)cc2)cc1`: the growth was 76.8% (inactive).

As to `O=c1cc(-c2ccccc2)nc(SCc2nc3cc(Cl)c(Cl)cc3[nH]2)[nH]1`, the growth was 114% (inactive).

Consider `Cc1cn(C)cn1`, for which the growth was 102% (inactive).

For `COc1cc(C=C2C(=O)NC(=S)NC2=O)cc(CN2CCCC2)c1O`, the growth was 106% (inactive).

As to `COC(=O)c1ccc2c(c1)c1c(C)c3cnccc3c(C)c1n2C`, the growth is -15.4% (active).

(Values after PubChem BioAssay (NCI).)
